Test results as given in PubChem BioAssay AID435017 (Vanderbilt High Throughput Screening Facility, 2010).
Results with a measured potency or affinity are listed apart. The source made the active and inactive calls.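 Rule for the calls: active = compounds with a dose-dependent response across tested concentrations; inactive = the rest.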

Biological target: ATP-sensitive inward rectifier potassium channel 1 (Homo sapiens) (UniProt P48048)
Assay: ROMK inhibition by analog compounds, SAR follow-up, cell-based, thallium flux, analog library (AID 435017)

Chain of ATP-sensitive inward rectifier potassium channel 1 (Homo sapiens) (P48048 whole entry, looked up): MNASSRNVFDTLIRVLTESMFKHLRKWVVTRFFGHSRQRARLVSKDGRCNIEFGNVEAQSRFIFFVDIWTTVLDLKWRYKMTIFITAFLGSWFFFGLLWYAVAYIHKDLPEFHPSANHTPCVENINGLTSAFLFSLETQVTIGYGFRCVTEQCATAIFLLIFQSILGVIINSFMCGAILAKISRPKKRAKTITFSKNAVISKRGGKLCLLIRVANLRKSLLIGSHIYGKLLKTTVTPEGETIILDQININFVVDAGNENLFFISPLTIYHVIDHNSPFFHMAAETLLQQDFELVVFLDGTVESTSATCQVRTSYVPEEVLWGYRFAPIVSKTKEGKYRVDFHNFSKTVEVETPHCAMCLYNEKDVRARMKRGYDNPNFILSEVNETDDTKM

Structure (SMILES) | outcome
O=C(c1ccc([N+](=O)[O-])cc1)N1CCOCCOCCN(C(=O)c2ccc([N+](=O)[O-])cc2)CCOCC1 | inactive
CN(C)S(=O)(=O)c1ccc2nc(COCc3nc4ccc(S(=O)(=O)N(C)C)cc4[nH]3)[nH]c2c1 | inactive
O=[N+]([O-])c1ccc(CN2CCOCCOCCN(Cc3ccc([N+](=O)[O-])cc3Cl)CCOCC2)c(Cl)c1 | inactive
Fc1ccc2nc(COCc3nc4ccc(F)cc4[nH]3)[nH]c2c1 | inactive
O=[N+]([O-])c1ccc2nc(COCc3nc4ccccc4[nH]3)[nH]c2c1 | inactive
O=[N+]([O-])c1ccc(S(=O)(=O)N2CCOCCOCCN(S(=O)(=O)c3ccc([N+](=O)[O-])cc3)CCOCC2)cc1 | inactive
COCCN(CCOC)Cc1ccc([N+](=O)[O-])cc1 | inactive
c1ccc2[nH]c(COCc3nc4ccccc4[nH]3)nc2c1 | inactive
O=C(Nc1ccc([N+](=O)[O-])cc1)N1CCOCCOCCN(C(=O)Nc2ccc([N+](=O)[O-])cc2)CCOCC1 | inactive
Fc1ccc(CN2CCOCCOCCN(Cc3ccc(F)c(F)c3)CCOCC2)cc1F | inactive
O=[N+]([O-])c1cccc(CN2CCOCCOCCN(Cc3cccc([N+](=O)[O-])c3)CCOCC2)c1 | inactive
O=S(=O)(c1ccc(CN2CCOCCOCCN(Cc3ccc(S(=O)(=O)C(F)(F)F)cc3)CCOCC2)cc1)C(F)(F)F | inactive
CS(=O)(=O)c1ccc(CN2CCOCCOCCN(Cc3ccc(S(C)(=O)=O)cc3)CCOCC2)cc1 | inactive
O=[N+]([O-])c1ccc(CN2CCOCCOCCN(Cc3ccc([N+](=O)[O-])cc3[N+](=O)[O-])CCOCC2)c([N+](=O)[O-])c1 | inactive
